Measurements reported in PubChem BioAssay (Tox21).
Results filed as inconclusive are left out. Activity calls are given as the source filed them. Unless noted, calls come from the whole dose curve.

Tests used:
[1] = Nuclear factor erythroid 2-related factor 2/antioxidant responsive element (Nrf2/ARE) small molecule agonists: qHTS cell viability counter screen in human keratinocytes (AID 1919968; active = well fitted curve in the direction sought with a large enough effect in the repeat runs; an effect the other way counts as inactive or inconclusive; note: nearly all actives have a fitted effect of over 55% in size); conditions: KeratinoSens HaCaT ARE cells viability, CellTiter-Fluor, 24 h; series mostly up to 92.4 µM
Procedure, shortened: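 Viability counter-screen: KeratinoSens reporter cells, DMSO-delivered compounds, 23 h at 37 C, CellTiter-Fluor fluorescence.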

[2] = Nuclear factor erythroid 2-related factor 2/antioxidant responsive element (Nrf2/ARE) small molecule agonists: luciferase reporter gene qHTS assay in human keratinocytes (AID 1919969); conditions: KeratinoSens HaCaT ARE-luciferase, luminescence, 24 h; series mostly up to 92.4 µM; note: nearly all actives have a fitted effect of over 35% in size; note: potency is the fitted concentration of half-maximal effect
[3] = target: Gonadotropin-releasing hormone receptor (Homo sapiens) (UniProt P30968); test: Human gonadotropin-releasing hormone receptor (GnRHR) small molecule agonists, calcium flux assay in GnRHR-HEK293 cells (AID 1920063); conditions: calcium flux fluorescence, agonist mode; series mostly up to 57.6 µM; note: nearly all actives have a fitted effect of over 35% in size
Procedure, shortened: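 Tox21-format agonist screen using human GnRHR-expressing HEK293 cells and a fluorescent calcium dye; kinetic 3-min fluorescence reading after compound addition, 15-point concentration series run in triplicate.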

[4] = target: KiSS-1 receptor (Homo sapiens) (UniProt Q969F8); test: Human kisspeptin (KISS1R) small molecule agonists, calcium flux assay in KISS1R-HEK293 cells (AID 1920064; active = well fitted curve in the direction sought with a large enough effect in the repeat runs; an effect the other way counts as inactive or inconclusive); conditions: KISS1R-HEK293, calcium flux fluorescence, agonist; series mostly up to 76.8 µM
Procedure, shortened: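 Intracellular calcium mobilization in KISS1R-HEK293 cells was recorded by fluorescence (Ex/Em 480/540) for 3 min following compound addition to cells pre-loaded 1 h with calcium dye.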

[5] = G protein-coupled receptor (GPCR) small molecule agonists, calcium flux assay: HEK293 wild type cell line counter screen (AID 1920065); conditions: HEK293 WT calcium flux, fluorescence, agonist mode; series mostly up to 57.6 µM
Procedure, shortened: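 In this agonist-mode screen, ATP is the positive control and DMSO the vehicle. Cells grow 18 h before a 1 h dye incubation at 37 C; signal is taken at Ex/Em 480/540 over 3 min.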

[6] = p53 small molecule agonists, cell-based qHTS assay with human liver microsomes (AID 1963577); conditions: HCT-116 p53RE-bla with human liver microsomes, ratio, 16 h; series mostly up to 66 µM;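 note: p53 response element beta-lactamase reporter cells with liver microsomes plus NADPH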
Procedure, shortened: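 Reporter activation was measured by LiveBLAzer fluorescence intensity in p53RE-bla cells, which had been exposed to compounds for 16 h at 37 C alongside 0.5 mg/mL human liver microsomes and 0.5 mg/mL NADPH (final concentrations).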

[7] = p53 small molecule agonists, cell-based qHTS assay with rat liver microsomes (AID 1963578); conditions: HCT-116 p53RE-bla, beta-lactamase ratio, 16 h; series mostly up to 66 µM
Procedure, shortened: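 Compound in DMSO added to p53RE-bla cells 5 h post-plating; rat microsomes/NADPH 0.5 mg/mL final; 16 h, 37 C; LiveBLAzer 2 h RT.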

[8] = p53 small molecule agonists, cell-based qHTS assay with human liver microsomes: qHTS cell viability counter screen (AID 1963579); conditions: p53RE-bla HCT-116 viability, ATP luminescence, 16 h, HLM; series mostly up to 66 µM; note: nearly all actives have a fitted effect of over 45% in size
Procedure, shortened: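 HLM-supplemented (0.5 mg/mL final) and NADPH-supplemented (0.5 mg/mL final) p53RE-bla cultures, 4,000 cells per well, were dosed with compounds in DMSO for 16 h at 37 C; luminescent ATP detection (CellTiter-Glo, 30 min, room temperature) quantified surviving cells.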

[9] = p53 small molecule agonists, cell-based qHTS assay with rat liver microsomes: qHTS cell viability counter screen (AID 1963580); conditions: p53RE-bla HCT-116 + rat microsomes, ATP viability, 16 h; series mostly up to 66 µM; note: nearly all actives have a fitted effect of over 45% in size
Procedure, shortened: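 In HCT-116 cells carrying a p53 response element-bla reporter, compounds were metabolically activated in situ by rat liver microsomes with NADPH over 16 h. Cell ATP content then served as the cytotoxicity measure.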

[10] = p53 small molecule agonists, cell-based qHTS assay: qHTS cell viability counter screen (AID 1963581); conditions: p53RE-bla HCT-116 viability, ATP luminescence, 16 h; series mostly up to 66 µM; note: nearly all actives have a fitted effect of over 45% in size
Procedure, shortened: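 Compounds are pinned onto HCT-116 p53RE-bla cells and left 16 h at 37 C. Following the reporter FRET read, ATP is quantified by CellTiter-Glo luminescence after 30 min at room temperature.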

[11] = p53 small molecule agonists, cell-based qHTS assay (AID 1963582; active = well fitted activation curve with a large enough effect in the signal ratio in the repeat runs, not every such curve was filed as active; the % refers to the signal ratio); conditions: HCT-116 p53RE-bla reporter, beta-lactamase FRET ratio, 16 h; series mostly up to 66 µM
Procedure, shortened: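 Agonist activity was scored from beta-lactamase FRET fluorescence in p53RE-bla cells treated 16 h at 37 C with compounds in DMSO, substrate incubation being 2 h at room temperature.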

[12] = target: 5-hydroxytryptamine receptor 2A (Homo sapiens) (UniProt P28223); test: 5-hydroxytryptamine receptor 2A (HTR2A) small molecule antagonists, cell-based qHTS assay (AID 1963586); conditions: HTR2A-CHO cells, DOI-induced calcium flux, fluorescence; series mostly up to 61.5 µM; note: nearly all actives have a fitted effect of over 45% in size
Procedure, shortened: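 Antagonist-mode intracellular calcium assay: DOI (4 nM) added after 5 min compound pre-incubation at room temperature to dye-loaded HTR2A-CHO cells. Fluorescence followed for 3 min, sampled every second.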

[13] = target: 5-hydroxytryptamine receptor 2A (Homo sapiens) (UniProt P28223); test: 5-hydroxytryptamine receptor 2A (HTR2A) small molecule agonists, cell-based qHTS assay (AID 1963587); conditions: HTR2A-CHO cells, calcium flux fluorescence, agonist mode; series mostly up to 76.8 µM; note: nearly all actives have a fitted effect of over 30% in size; note: potency is the fitted concentration of half-maximal effect
Procedure, shortened: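 HTR2A-CHO cells, plated 18 h at 37 C/5% CO2, dye-loaded 1 h at 37 C; compounds in DMSO added by pin tool (agonist mode). Intracellular calcium flux read as kinetic fluorescence on FDSS over 2 min at 1 s intervals.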

[14] = target: Muscarinic acetylcholine receptor M1 (Homo sapiens) (UniProt P11229); test: Cholinergic receptor muscarinic 1 (CHRM1) small molecule antagonists, cell-based qHTS assay (AID 1963588); conditions: CHRM1-CHO antagonist mode, calcium flux fluorescence; series mostly up to 61.5 µM; note: nearly all actives have a fitted effect of over 40% in size
Procedure, shortened: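 CHRM1-CHO calcium-flux assay, antagonist mode. Cells were seeded 18 h, dye-loaded 1 h at 37 C and given compound for 5 min at RT, then acetylcholine was added at 50nM. FDSS fluorescence was read 3 min; 15 concentrations, three runs.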

[15] = target: Muscarinic acetylcholine receptor M1 (Homo sapiens) (UniProt P11229); test: Cholinergic receptor muscarinic 1 (CHRM1) small molecule agonists, cell-based qHTS assay (AID 1963589); conditions: CHRM1-CHO cells, agonist mode, calcium flux fluorescence; series mostly up to 76.8 µM; note: nearly all actives have a fitted effect of over 35% in size
Procedure, shortened: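 Stable CHRM1-CHO cells (human receptor) were incubated 18 h, dye-loaded for 1 h at 37 C and exposed to test compounds for agonist activity, with calcium-dependent fluorescence followed kinetically.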

[16] = cAMP Responsive Elements (CRE) small molecule agonists, cell-based qHTS assay (AID 1963590); conditions: CRE-bla HEK293T, beta-lactamase FRET ratio, 3 h; series mostly up to 92.4 µM
Procedure, shortened: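 FRET-based beta-lactamase readout (LiveBLAzer B/G, 2 h RT) quantified CRE activation in HEK 293T CRE-bla cells after 3 h treatment with DMSO-dissolved compounds.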

[17] = cAMP Responsive Elements (CRE) small molecule antagonists, cell-based qHTS assay (AID 1963591; active = well fitted inhibition curve with a large enough effect in the signal ratio in the repeat runs, not every such curve was filed as active; the % refers to the signal ratio); conditions: CRE-bla HEK293T, beta-lactamase FRET ratio; series mostly up to 92.4 µM
Procedure, shortened: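 qHTS in CRE-bla HEK 293T cells: compound in DMSO, then 0.25 uM NKH477 (final), 3 h at 37 °C/5% CO2; beta-lactamase FRET read-out after 2 h substrate incubation.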

[18] = target: Beta-2 adrenergic receptor (Homo sapiens) (UniProt P07550); test: Adrenergic beta2 receptor (ADRB2) small molecule antagonists, cell-based qHTS assay (AID 1963592); conditions: CHO-ADRB2 cells, isoproterenol-stimulated cAMP HTRF ratio, 0.5 h; series mostly up to 92.4 µM; note: nearly all actives have a fitted effect of over 50% in size
Procedure, shortened: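 Cells (CHO, stable ADRB2 overexpression) incubated 18-20hr at 37C; compounds added from DMSO; agonist mix (1nM isoproterenol, 100uM IBMX, 25uM Ro-20-1724) added; 0.5hr RT; d2-cAMP and anti-cAMP-cryptate added; 1hr RT; 665/615 nm read.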

[19] = target: D(2) dopamine receptor (Homo sapiens) (UniProt P14416); test: Dopamine D2 receptor (DRD2) small molecule agonists, cell-based qHTS assay (AID 1963594); conditions: HEK293-DRD2 cAMP HTRF, agonist mode, 30 min; series mostly up to 92.4 µM; note: nearly all actives have a fitted effect of over 35% in size
Procedure, shortened: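 HEK293 cells stably expressing DRD2 were cultured 24 h at 37 C, then given Ro20-1724 (0.1 mM final) and compounds for 10 min at room temperature. NKH477 (200nM) was then added for 30 min. cAMP was read by HTRF.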

[20] = target: D(2) dopamine receptor (Homo sapiens) (UniProt P14416); test: Dopamine D2 receptor (DRD2) small molecule antagonists, cell-based qHTS assay (AID 1963595; active = well fitted inhibition curve with a large enough effect in the signal ratio in the repeat runs, with a control signal flat; the % refers to the signal ratio); conditions: HEK293-DRD2 cAMP HTRF antagonist mode; series mostly up to 92.4 µM
Procedure, shortened: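 Human DRD2 antagonist qHTS measuring cAMP by HTRF. The cells are exposed to compound for 10 min, then to NKH477 (200 nM) and quinpirole (12 nM) for 30 min at RT, with Ro20-1724 (0.1 mM) present throughout.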

Measured: Potency

Beta-2 adrenergic receptor (Homo sapiens), sequence (P07550 whole entry, looked up): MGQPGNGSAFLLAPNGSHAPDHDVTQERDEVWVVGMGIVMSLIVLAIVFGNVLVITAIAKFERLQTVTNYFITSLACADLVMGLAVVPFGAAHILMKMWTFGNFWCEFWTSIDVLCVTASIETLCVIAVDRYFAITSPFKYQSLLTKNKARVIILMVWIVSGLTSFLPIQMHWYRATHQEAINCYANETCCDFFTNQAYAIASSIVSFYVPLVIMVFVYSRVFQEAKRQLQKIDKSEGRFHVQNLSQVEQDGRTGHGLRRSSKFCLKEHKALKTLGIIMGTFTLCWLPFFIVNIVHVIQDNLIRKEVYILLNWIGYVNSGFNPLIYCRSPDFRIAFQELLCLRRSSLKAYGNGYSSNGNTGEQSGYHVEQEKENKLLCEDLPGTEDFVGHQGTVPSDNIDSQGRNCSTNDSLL
Muscarinic acetylcholine receptor M1 (Homo sapiens), sequence (P11229 whole entry, looked up): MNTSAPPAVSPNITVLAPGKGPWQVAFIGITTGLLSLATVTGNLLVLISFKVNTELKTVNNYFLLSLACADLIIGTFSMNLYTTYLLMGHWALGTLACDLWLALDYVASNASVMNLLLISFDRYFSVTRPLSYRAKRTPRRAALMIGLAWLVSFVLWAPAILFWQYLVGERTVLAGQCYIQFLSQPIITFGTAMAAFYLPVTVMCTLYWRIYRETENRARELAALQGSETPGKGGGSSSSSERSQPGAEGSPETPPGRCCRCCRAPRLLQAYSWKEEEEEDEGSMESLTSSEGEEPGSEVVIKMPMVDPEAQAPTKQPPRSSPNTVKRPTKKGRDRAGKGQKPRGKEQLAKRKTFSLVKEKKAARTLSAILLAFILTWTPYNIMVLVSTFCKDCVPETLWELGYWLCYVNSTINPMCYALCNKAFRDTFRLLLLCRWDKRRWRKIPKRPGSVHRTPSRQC
D(2) dopamine receptor (Homo sapiens), sequence (P14416 whole entry, looked up): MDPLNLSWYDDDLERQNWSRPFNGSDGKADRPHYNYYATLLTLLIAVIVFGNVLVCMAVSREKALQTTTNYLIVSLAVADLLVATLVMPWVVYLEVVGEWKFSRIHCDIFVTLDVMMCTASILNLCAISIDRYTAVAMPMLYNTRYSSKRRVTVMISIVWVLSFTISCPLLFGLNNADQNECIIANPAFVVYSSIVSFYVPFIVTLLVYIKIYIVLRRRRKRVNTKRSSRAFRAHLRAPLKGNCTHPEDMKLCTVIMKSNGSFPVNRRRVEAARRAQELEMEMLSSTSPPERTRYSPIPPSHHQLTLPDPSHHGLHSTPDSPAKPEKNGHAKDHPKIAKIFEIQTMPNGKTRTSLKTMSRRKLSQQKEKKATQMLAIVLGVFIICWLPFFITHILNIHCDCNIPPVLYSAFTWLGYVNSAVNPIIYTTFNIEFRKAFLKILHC
Gonadotropin-releasing hormone receptor (Homo sapiens), sequence (P30968 whole entry, looked up): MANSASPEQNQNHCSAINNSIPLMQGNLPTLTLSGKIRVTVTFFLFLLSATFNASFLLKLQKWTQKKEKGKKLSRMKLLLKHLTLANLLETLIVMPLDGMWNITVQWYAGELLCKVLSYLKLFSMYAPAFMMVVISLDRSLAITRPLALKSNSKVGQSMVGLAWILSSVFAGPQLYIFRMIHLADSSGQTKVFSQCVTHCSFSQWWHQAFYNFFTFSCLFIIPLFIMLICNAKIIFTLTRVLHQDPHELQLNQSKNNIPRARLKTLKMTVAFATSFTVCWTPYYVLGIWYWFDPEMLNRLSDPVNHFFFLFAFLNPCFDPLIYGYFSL
KiSS-1 receptor (Homo sapiens), sequence (Q969F8 whole entry, looked up): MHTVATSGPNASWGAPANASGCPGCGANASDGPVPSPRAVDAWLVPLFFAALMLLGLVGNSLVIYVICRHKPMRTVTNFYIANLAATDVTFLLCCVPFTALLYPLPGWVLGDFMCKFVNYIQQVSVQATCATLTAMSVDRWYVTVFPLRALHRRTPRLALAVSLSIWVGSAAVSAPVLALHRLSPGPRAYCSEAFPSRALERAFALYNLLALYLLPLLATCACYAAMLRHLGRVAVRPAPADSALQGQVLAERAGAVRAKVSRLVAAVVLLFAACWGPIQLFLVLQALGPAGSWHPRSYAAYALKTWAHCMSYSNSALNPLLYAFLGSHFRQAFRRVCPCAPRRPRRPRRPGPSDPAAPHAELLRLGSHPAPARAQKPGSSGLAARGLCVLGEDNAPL
5-hydroxytryptamine receptor 2A (Homo sapiens), sequence (P28223 whole entry, looked up): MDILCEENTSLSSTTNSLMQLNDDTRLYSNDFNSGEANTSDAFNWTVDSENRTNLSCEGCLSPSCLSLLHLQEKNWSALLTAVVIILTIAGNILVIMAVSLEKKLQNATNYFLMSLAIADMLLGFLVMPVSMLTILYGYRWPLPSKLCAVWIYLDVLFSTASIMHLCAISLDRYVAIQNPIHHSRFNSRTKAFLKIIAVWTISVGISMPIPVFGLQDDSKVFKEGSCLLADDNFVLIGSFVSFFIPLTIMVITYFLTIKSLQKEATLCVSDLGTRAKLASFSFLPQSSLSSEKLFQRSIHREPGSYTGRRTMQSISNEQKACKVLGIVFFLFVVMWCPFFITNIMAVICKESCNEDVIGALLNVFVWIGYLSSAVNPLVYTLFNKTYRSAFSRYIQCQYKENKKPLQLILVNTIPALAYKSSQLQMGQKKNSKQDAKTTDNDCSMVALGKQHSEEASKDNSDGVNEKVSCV

C=CC(=O)O
inactive: [1] | [2] | [3] | [4] | [5] | [6] | [7] | [8] | [9] | [10] | [11] | [12] | [13] | [14] | [15] | [16] | [17] | [18] | [19] | [20]

NC(CS)C(=O)O (stereo not drawn)
inactive: [1] | [2] | [3] | [4] | [5] | [6] | [7] | [8] | [9] | [10] | [11] | [12] | [13] | [14] | [15] | [16] | [17] | [18] | [19] | [20]

CCCCC(=O)O[C@]1(C(=O)CO)[C@H](C)C[C@H]2[C@@H]3CCC4=CC(=O)C=C[C@]4(C)[C@@]3(F)[C@@H](O)C[C@@]21C
inactive: [1] | [2] | [3] | [4] | [5] | [6] | [7] | [8] | [9] | [10] | [11] | [12] | [13] | [14] | [15] | [16] | [17] | [18] | [19] | [20]

CCCCC(CC)C(=O)OC(C)C (stereo not drawn)
inactive: [1] | [2] | [3] | [4] | [5] | [6] | [7] | [8] | [9] | [10] | [11] | [12] | [13] | [14] | [15] | [16] | [17] | [18] | [19] | [20]

CCO[Si](OCC)(OCC)OCC
inactive: [1] | [2] | [3] | [4] | [5] | [6] | [7] | [8] | [9] | [10] | [11] | [12] | [13] | [14] | [15] | [16] | [17] | [18] | [19] | [20]

Cc1ccnc(N)c1
inactive: [1] | [2] | [3] | [4] | [5] | [6] | [7] | [8] | [9] | [10] | [11] | [12] | [13] | [14] | [15] | [16] | [17] | [18] | [19] | [20]

CC(C)(C)C1=CC(=O)C(C(C)(C)C)=CC1=O
inactive: [1] | [3] | [4] | [5] | [6] | [7] | [8] | [9] | [10] | [11] | [12] | [14] | [15] | [16] | [17] | [18] | [19] | [20]
active: [2] 26.6 µM | [13] 3.79 µM

N#CC1(N)CCCCC1
inactive: [1] | [2] | [3] | [4] | [5] | [6] | [7] | [8] | [9] | [10] | [11] | [12] | [13] | [14] | [15] | [16] | [17] | [18] | [19]

CC(C)(C)C1(CCc2ccc(Cl)cc2)CO1 (stereo not drawn)
inactive: [1] | [2] | [3] | [4] | [5] | [6] | [7] | [8] | [9] | [10] | [11] | [12] | [13] | [14] | [15] | [16] | [17] | [18] | [19] | [20]

CC(C)=CCCC(C)C=O (stereo not drawn)
inactive: [1] | [2] | [3] | [4] | [5] | [6] | [7] | [8] | [9] | [10] | [11] | [12] | [13] | [14] | [15] | [16] | [17] | [18] | [19] | [20]

CC(C)C1OCCN1CCOC(=O)NCCCCCCNC(=O)OCCN1CCOC1C(C)C (stereo not drawn)
inactive: [1] | [2] | [3] | [4] | [5] | [6] | [7] | [8] | [9] | [10] | [11] | [12] | [13] | [14] | [15] | [16] | [17] | [18] | [19]

CCOc1ccc2ccccc2c1C(=O)N[C@@H]1C(=O)N2[C@@H]1SC(C)(C)[C@@H]2C(=O)O
inactive: [1] | [2] | [3] | [4] | [5] | [6] | [7] | [8] | [9] | [10] | [11] | [12] | [13] | [14] | [15] | [16] | [17] | [18] | [19] | [20]

Nc1ccc(C(=O)NCC(=O)O)cc1
inactive: [1] | [2] | [3] | [4] | [5] | [6] | [7] | [8] | [9] | [10] | [11] | [12] | [13] | [14] | [15] | [16] | [17] | [18] | [19] | [20]
